Source: PubChem
Cruzain noTriton: blocks cruzain activity in detergent-free assay; P25779; purified cruzain, Z-FR-AMC fluorescence, no detergent; Potency, µM, without a hit: max response, negative = inhibition, most hits filed as inhibitors; 2.3% of 200,000 active;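 further: plate controls were enzyme without inhibitor for no effect and buffer without enzyme for full effect; nearly all actives have a fitted effect of over 40% in size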
Target sequence (P25779 123-467 limits assumed): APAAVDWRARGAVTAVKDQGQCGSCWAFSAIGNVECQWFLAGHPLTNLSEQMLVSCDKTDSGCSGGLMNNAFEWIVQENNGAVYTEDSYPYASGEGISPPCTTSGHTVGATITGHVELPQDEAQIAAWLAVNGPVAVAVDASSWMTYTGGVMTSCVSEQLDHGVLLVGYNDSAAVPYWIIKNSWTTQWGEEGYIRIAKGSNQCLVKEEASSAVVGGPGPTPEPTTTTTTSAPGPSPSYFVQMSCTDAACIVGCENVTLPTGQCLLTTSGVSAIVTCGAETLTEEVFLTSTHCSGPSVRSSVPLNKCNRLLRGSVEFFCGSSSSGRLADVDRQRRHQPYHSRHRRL
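Purified cruzain at 1.5 nM, pre-incubated 15 min with compound at room temperature in 100 mM sodium acetate pH 5.5, 5 mM DTT, 0.00005% Triton X-100. Reaction started with 2 uM Z-FR-AMC; AMC fluorescence increase over 60 s gives rate.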
Cruzain inh Det: inhibitors of Trypanosoma cruzi cruzain with detergent; Potency, µM, without a hit: max response, negative = inhibition, actives largely listed as inhibitors; purified cruzain, Z-FR-AMC fluorescence, 0.01% Triton; P25779; 0.43% of 200,000 active;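 further: plate controls were neutral wells for no effect and buffer without enzyme for full effect; nearly all actives have a fitted effect of over 40% in size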
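Purified cruzain (1.5 nM final) was preincubated with compounds for 15 min at room temperature in 100 mM sodium acetate pH 5.5, 5 mM DTT, 0.01% Triton X-100. Reaction started with 2 uM Z-FR-AMC; AMC fluorescence change over 60 s gave activity.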
Numbers without * were called inactive. This is a sample that favours compounds with a hit; in the whole collection about 2.4% have one here. The call rests on the fitted dose curve; in most records, active means well fitted curve in the direction sought with a large enough effect; inconclusive means small, poorly fitted or top-dose-only effect, or another doubt; inactive means no such curve, though single readings can be large; an effect the other way counts as inactive or inconclusive. Potency means the concentration at half of the fitted maximal effect.

CC(C)Cn1c(-c2ccco2)csc1=Nc1cccnc1 was read as Cruzain noTriton 12.6µM* and Cruzain inh Det 15.8µM*.
Screening COc1ccc(C2C=C(c3ccc(F)cc3)Nc3nc(-c4ccc(Cl)cc4)nn32)cc1 (configuration not stated) returned Cruzain noTriton -21.9% and Cruzain inh Det 2.0%.
For COC(=O)c1sc2cccc(F)c2c1S(=O)(=O)Nc1cc(OC)cc(OC)c1 the results were Cruzain noTriton 14.5% and Cruzain inh Det -4.9%.
Screening Cc1ccc(-n2ncc3c(NCCCc4ccccc4)ncnc32)cc1 returned Cruzain noTriton -6.2% and Cruzain inh Det 1.2%.
For CCCN(CCC)c1cc(C)nc2nc(-c3ccc(Cl)cc3)nn12 the results were Cruzain noTriton -1.0% and Cruzain inh Det -0.7%.
Screening CCC(=O)Nc1nnc(SCC(=O)c2ccc3c(c2)Cc2ccccc2-3)s1 returned Cruzain noTriton 20µM* and Cruzain inh Det 4.8%.
`COc1cc(C(=O)Nc2nc3nc(-c4ccccc4)cc(=O)n3[nH]2)cc(OC)c1OC` gave Cruzain noTriton -5.8% and Cruzain inh Det -3.1%.
Screening C=CCOc1cccc(/C=N/NC(=O)C(=O)NCc2ccco2)c1 returned Cruzain noTriton inconclusive and Cruzain inh Det 4.7%.
CCn1c(=O)c(C(=O)Nc2ccccc2S(N)(=O)=O)c(O)c2ccccc21 was read as Cruzain noTriton inconclusive and Cruzain inh Det -3.6%.
`CCOC(=O)Cn1c(=O)n(-c2ccc(Cl)cc2)c2nc(-c3ccc(Cl)cc3)nc(C(N)=O)c21` gave Cruzain noTriton -3.2% and Cruzain inh Det 0.4%.
COc1ccc(C)c2sc(N(Cc3cccnc3)C(=O)COc3ccccc3)nc12 was read as Cruzain noTriton inconclusive and Cruzain inh Det -4.6%.
Screening Cc1ccc(CN2C(=O)C3CCCN3c3ccc(C#N)cc32)cc1 (configuration not stated) returned Cruzain noTriton 10µM* and Cruzain inh Det -0.5%.
`Oc1ccc(C2=NNC(=NCc3ccc4c(c3)OCO4)SC2)c(O)c1` gave Cruzain noTriton inconclusive and Cruzain inh Det -13.4%.
CC1CN=C(Nc2cccc3ccccc23)S1 (configuration not stated) was read as Cruzain noTriton 0.1% and Cruzain inh Det -2.7%.
CCN(CC)c1ccc(/C=c2\sc3nnc(-c4ccccc4Cl)n3c2=O)cc1 was read as Cruzain noTriton 12.6µM* and Cruzain inh Det 1.2%.
CCCC/C=C/C(NC(=O)c1ccccc1)c1ccccc1 (configuration not stated) was read as Cruzain noTriton -8.2% and Cruzain inh Det -7.7%.
Screening CC(=O)c1ccc(N2CCN(C(=O)CS(=O)(=O)c3cccc4nsnc34)CC2)cc1 returned Cruzain noTriton -12.0% and Cruzain inh Det -2.4%.
Screening O=C(Nc1cccc(C(F)(F)F)c1)c1cc2ccc3cccnc3c2[nH]1 returned Cruzain noTriton -14.0% and Cruzain inh Det -0.2%.
`COc1ccccc1NC(=O)C(=O)N/N=C(\C)CC(=O)Nc1ccc(OCc2ccccc2)cc1` gave Cruzain noTriton -4.1% and Cruzain inh Det -2.3%.
Screening CCCCn1c(CCNC(=O)CC)nc2ccccc21 returned Cruzain noTriton -6.5% and Cruzain inh Det 0.3%.
CCc1ccc2nc(N3C(=O)C(O)=C(C(=O)c4ccco4)C3c3cccs3)sc2c1 (configuration not stated) was read as Cruzain noTriton inconclusive and Cruzain inh Det 25.1µM*.
For O=c1nc(Nc2ccccc2)sc2ccc([N+](=O)[O-])cc12 the results were Cruzain noTriton 10µM* and Cruzain inh Det -3.1%.
`COC(=O)c1cc2sccc2n1CC(=O)Nc1ccc(C)cc1C` gave Cruzain noTriton -20.6% and Cruzain inh Det -2.5%.
`Cc1cccc(C)c1N=C1NN=C(c2ccccc2F)CS1` gave Cruzain noTriton inconclusive and Cruzain inh Det -6.2%.
Screening O=C1/C(=C/c2ccc([N+](=O)[O-])cc2)C=C(c2ccccc2)N1c1ccccc1 returned Cruzain noTriton 12.6µM* and Cruzain inh Det -2.0%.
CCc1ccc(Nc2sc(C(=O)c3ccc(F)cc3)c(N)c2S(=O)(=O)c2ccccc2)cc1 was read as Cruzain noTriton 7.94µM* and Cruzain inh Det -4.3%.
